Bioassay records from PubChem BioAssay.
Hits are enriched below; roughly 11% of the tested compounds scored in any of these assays.
JMJD2A Tudor inh: inhibitors of human JMJD2A Tudor domain; AlphaScreen JMJD2A-Tudor / H3K4me3 peptide binding; Potency, µM (doses to about 114 µM), without a hit: at the highest dose activity change, negative = inhibition, hits mostly inhibitors; hit rate 4.4% among 390,000; AID 504339; note: % is set by controls: 0 for no effect and ±100 for the full control effect; nearly all actives have a fitted effect of over 50% in size
Target sequence (O75164 whole entry, looked up, the tested form may be a part): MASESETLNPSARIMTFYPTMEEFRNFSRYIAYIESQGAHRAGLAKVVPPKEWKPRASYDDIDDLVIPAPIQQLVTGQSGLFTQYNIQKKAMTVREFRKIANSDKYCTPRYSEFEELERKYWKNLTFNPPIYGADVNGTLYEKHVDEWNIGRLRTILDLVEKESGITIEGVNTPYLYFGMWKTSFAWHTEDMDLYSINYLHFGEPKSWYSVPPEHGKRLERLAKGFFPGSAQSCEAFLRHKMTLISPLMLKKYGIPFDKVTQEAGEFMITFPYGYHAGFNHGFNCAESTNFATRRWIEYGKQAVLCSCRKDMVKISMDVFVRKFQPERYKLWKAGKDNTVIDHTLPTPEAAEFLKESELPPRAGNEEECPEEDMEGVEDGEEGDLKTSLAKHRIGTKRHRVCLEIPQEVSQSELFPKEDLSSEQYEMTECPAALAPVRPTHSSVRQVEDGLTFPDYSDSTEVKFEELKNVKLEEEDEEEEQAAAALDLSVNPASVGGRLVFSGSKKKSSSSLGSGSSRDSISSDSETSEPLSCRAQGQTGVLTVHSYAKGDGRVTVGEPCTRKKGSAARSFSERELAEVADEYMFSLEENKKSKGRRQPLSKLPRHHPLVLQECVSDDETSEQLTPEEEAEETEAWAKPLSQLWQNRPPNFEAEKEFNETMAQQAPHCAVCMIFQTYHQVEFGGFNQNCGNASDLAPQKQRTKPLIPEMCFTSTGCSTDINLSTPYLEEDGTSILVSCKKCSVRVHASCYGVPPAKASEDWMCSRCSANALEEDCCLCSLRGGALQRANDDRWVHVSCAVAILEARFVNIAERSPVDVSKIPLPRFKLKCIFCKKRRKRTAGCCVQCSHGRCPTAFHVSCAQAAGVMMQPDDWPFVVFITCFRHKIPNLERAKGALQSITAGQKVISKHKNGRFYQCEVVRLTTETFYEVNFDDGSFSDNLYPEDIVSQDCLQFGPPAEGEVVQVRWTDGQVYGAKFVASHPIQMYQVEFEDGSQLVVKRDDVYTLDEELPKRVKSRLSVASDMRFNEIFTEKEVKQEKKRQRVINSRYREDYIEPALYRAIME
BAZ2B block: inhibitors of human BAZ2B bromodomain; AlphaScreen BAZ2B-H3K14Ac peptide displacement; Potency, µM (top dose mostly 114 µM), without a hit: top-dose activity change, negative = inhibition, actives largely listed as inhibitors; hit rate 4.4% among 360,000; AID 504333; note: % is set by controls: 0 for no effect and ±100 for the full control effect; nearly all actives have a fitted effect of over 60% in size
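AlphaScreen displacement: compounds (up to 110uM) incubated 30 min at room temperature with a preformed 50 nM BAZ2B/50 nM biotinylated H3K14Ac peptide complex in PBS pH 7.4 with Tween-20. Donor and acceptor beads at 10 ug/mL final added, 20 min light-protected before reading.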
HP1b chromo inh: blocks HP1-beta chromodomain binding to methylated histone tails. AlphaScreen HP1-beta / biotin-H3K9me3 peptide binding. P83916. hit rate 0.56% among 390,000. Potency, µM (titrated, usually from 114 µM), for inactives: at the top dose activity change, negative = inhibition, hits mostly inhibitors. AID 540317; note: nearly all actives have a fitted effect of over 70% in size
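HP1-beta protein (50 nM final) preincubated 30 min at room temperature with biotinylated H3(1-18)K9me3 peptide (50 nM) in PBS pH 7.4, 0.01% Tween-20, then compound added for 30 min. AlphaScreen streptavidin donor/nickel chelate acceptor beads (10 ug/mL final), 30 min dark, luminescence read.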
G9a block: G9a (human) methyltransferase inhibition; G9a H3K9 monomethylation, AlphaScreen, 2 h; Potency, µM (series often up to 102 µM), for inactives: top-dose activity, negative = inhibition, usual class: inhibitors; hit rate 8.8% among 350,000; note: % is set by controls: 0 for no effect and ±100 for the full control effect; nearly all actives have a fitted effect of over 75% in size
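Compounds were preincubated with 20 nM G9a for 15 min, after which biotinylated H3K9 peptide (500 nM) and SAM (20 uM) started a 2 h room-temperature reaction. Monomethylated product was quantified by antibody-based AlphaScreen chemiluminescence.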
L3MBTL1 block: L3MBTL1 (human) inhibition; Q9Y468; AlphaScreen L3MBTL1–H3K9me1 peptide binding; Potency, µM (doses to about 57.1 µM), inactives show at the highest dose activity, negative = inhibition, actives largely listed as inhibitors; hit rate 0.66% among 230,000; note: % is set by controls: 0 for no effect and ±100 for the full control effect; nearly all actives have a fitted effect of over 60% in size
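L3MBTL1 (50 nM) pre-complexed 30 min with biotinylated H3(1-15)K9me1 peptide (75 nM), then compounds added for 30 min at room temperature; AlphaScreen streptavidin donor/nickel chelate acceptor beads (10 ug/mL final) read after 30 min dark incubation.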
* = called active by the depositor; ? = inconclusive; . = not tested or not shown; [ ] = remark or other dose. Calls come from the whole dose curve; as a rule, active = well fitted inhibition curve with a large enough effect; inconclusive = small, poorly fitted or top-dose-only effect; inactive = no such curve, though single readings can be large or run the other way. Potency is the fitted concentration of half-maximal effect.

SMILES	JMJD2A Tudor inh	BAZ2B block	HP1b chromo inh	G9a block	L3MBTL1 block
CC1CCN(c2oc(Cc3cccc4ccccc34)nc2C#N)CC1	?	?	?	8.9µM*	?
COc1ccc(CCNC(=O)c2cc(=O)[nH]c3ccc(S(=O)(=O)N4CCCCC4C)cc23)cc1OC (centres undefined)	-25%	-19%	21%	2%[59 µM]	.
Cc1c(C(=O)N2CCN(C(=O)c3ccco3)CC2)sc2nc(-c3ccc(F)cc3)cn12	-22%	-21%	31%	40µM*	-1%
CC(=O)Nc1ccc(S(=O)(=O)N2CCC(c3nnc(-c4ccc(C)cc4)o3)CC2)cc1	-13%	0%	37%	28µM*	-1%
CC(C)CCn1nnnc1CN1CCN(C(=O)c2ccco2)CC1	?	-3%	9%	50µM*	.
COc1cccc(C(=O)Nc2ccc(C)cc2)c1	-6%	3%	41%	8%[12.7 µM]	-10%[11.4 µM]
Cc1c(Br)cc(C(=O)O)c(C)c1C	1%	2%	53%	23%[59 µM]	.
COc1ccc(CNC(=O)c2cnc(N(C)C)nc2)cc1	2%	6%	37%	31%[59 µM]	.
COc1cc(NC(=O)Cn2ccc3ccccc3c2=O)cc(OC)c1OC	-9%	-14%	30%	-34%[59 µM]	.
CCc1ccc2[nH]c(=O)c(CN(CCCN3CCOCC3)C(=O)Nc3cccc(Cl)c3)cc2c1	?	?	15%	50µM*	-3%
Cc1c(C)n2c(SCC(=O)N3CCOCC3)nnc2[nH]c1=O	32µM*	-6%	27%	-30%[0.501 µM]	1%
CCOC(=O)C1=NNC(C(=O)c2ccc(C)cc2)C1c1ccc(OC)cc1 (centres undefined)	-12%	-33%	20%	50µM*	.
COc1ccc(NC(=O)CN2CCN(S(=O)(=O)c3ccc(Cl)cc3)CC2)cc1Cl	-11%	2%	18%	11%[59 µM]	7%
C=CCn1c(-c2sc3nc(C)cc(C)c3c2N)n[nH]c1=S	40µM*	-17%	52%	7.9µM*	-7%
CCOC(=O)c1c2c3c(cccc3[nH]c1=O)C(=O)c1ccccc1-2	-18%	-19%	22%	56µM*	1%
CCOc1ccccc1C(=O)Nc1cc2c(cc1N1CCOCC1)n(C)c(=O)n2C	-22%	?	-10%	-16%[59 µM]	.
CCOCCCNC(=O)c1c(NC(=O)c2cc(=O)c3ccccc3o2)sc2c1CCC2	-16%	-12%	21%	-2%[59 µM]	.
COc1ccc(-c2nc(-c3ccccc3)c(-c3cccs3)[nH]2)cc1OC	40µM*	9%	-22%	-5%[12.7 µM]	.
COc1cccc(/C=C/C(=O)c2c(O)cc(C)oc2=O)c1O	-23%	?	12%	?	.
O=C(Cn1cnc2ccccc2c1=O)Nc1ccc(N2CCOCC2)cc1	-17%	-24%	1%	-28%	-29%
C=CCn1c(SCn2nnc3ccccc3c2=O)nnc1-c1ccc(F)cc1	-7%	10%	41%	32µM*	5%
Cc1ccc(NC(=O)CN2C(=O)CC(c3ccc(C)c(C)c3)=Nc3ccccc32)cc1	-20%	-3%	9%	-1%[59 µM]	.
O=C(O)c1cnn2c1C(=O)N(Cc1cccs1)CC2	?	22µM*	32µM*	40µM*	.
COc1cccc(NC(=O)CN(C)C(=O)c2cc3c(s2)CCC3)c1	?	56µM*	-7%	19%[0.501 µM]	8.9µM*
CCc1ccc(CNC(=O)CSCc2cnn(-c3ccccc3)c2-n2cccc2)cc1	-2%	33%	49%	14%[59 µM]	.
SMILES	JMJD2A Tudor inh	BAZ2B block	HP1b chromo inh	G9a block	L3MBTL1 block
CCSc1ncc(/C=N/Nc2ccc([N+](=O)[O-])cc2)n1C	8%	-8%	2%	?	3%
Cc1ccc(NC(=O)CSc2ccc(C(N)=O)cc2[N+](=O)[O-])cc1	-13%	2%	20%	-8%[59 µM]	-3%
COc1ccc(CC(=O)NCc2n[nH]c(=S)n2-c2ccc(Br)cc2)cc1	-18%[11.4 µM]	-22%	-6%	?	.
Oc1ccc2ccccc2c1C=Nc1ccc(Cl)cn1	25µM*	-10%	-20%	1.8µM*	-28%
CCCCC1CCc2[nH]nc(C(=O)O)c2C1 (centres undefined)	-27%	?	26%	16%[2.33 µM]	1%
c1ccc(Nc2nc(-c3ccoc3)nc3ccccc23)cc1	.	.	.	8%[0.501 µM]	.
Cc1cccc(-n2c3c(cc(-c4nc(-c5ccc(Cl)cc5)cs4)c2=O)C(=O)CC(C)(C)C3)c1	15%	15%	17%	-6%[59 µM]	.
Cc1cc(C)c2c(n1)nn1c(C)c(CCC(=O)Nc3cccc(C)c3C)c(C)nc21	-5%	3%	37%	-9%[59 µM]	.
O=C(O)/C=C/C(=O)Nc1ccccc1SC(F)(F)F	-19%	1%	27%	8.9µM*	?
COc1cccc(-c2nnc3n2N=C(c2ccccc2OC)CS3)c1	-25%	.	.	.	.
CC(=O)N1c2ccc(S(=O)(=O)NCC3CCC(C(=O)Nc4cccc(F)c4)CC3)cc2CC1C (centres undefined)	-15%	-14%	20%	-4%[59 µM]	.
O=C(CN1CCCCC1)N1CCCc2ccccc21	2.5µM*	50µM*	?	?	.
C=CCNCCCCOc1ccc(OCc2ccccc2)cc1	35µM*	50µM*	-22%	10µM*	-12%
CCN(Cc1ccccc1)C(=O)CN(c1ccc(OC)cc1)S(=O)(=O)c1c(C)nn(C)c1C	-18%	.	16%	0%[59 µM]	.
CN(C)CCCNC(=O)/C(=C\c1ccc(-c2cccc([N+](=O)[O-])c2)o1)NC(=O)c1ccccc1	?	-39%	-5%	50µM*	-2%
Cn1nnc(NC(=O)c2ccco2)n1	-6%	-3%	34%	14%	2%
Cc1cccc(C(c2sc3nc(-c4ccco4)nn3c2O)N2CCN(Cc3ccccc3)CC2)c1 (centres undefined)	-31%	-29%	35%	-43%[59 µM]	.
Cc1ccc(/C=C/c2onc(C)c2S(=O)(=O)N2CCC(C(=O)NCc3ccc(OC(C)C)cc3)CC2)cc1	-2%	-3%	39%[57 µM]	6%[59 µM]	.
NC(=NC1CCCCC1)NS(=O)(=O)c1ccccc1	-2%	-12%	21%	-6%	.
O=[N+]([O-])c1ccc(C(O)CN2CCN(c3ccccc3)CC2)cc1 (centres undefined)	-3%	3%	60%	14%	.
CC(=O)Nc1ccc(S(=O)(=O)Nc2cc(C)cn(Cc3ccccc3)c2=O)cc1	25µM*	-3%	27%	14%[59 µM]	.
COC(=O)CC1C(=O)NCCN1C(=O)CSc1nnc(Nc2ccc(OC)cc2)s1 (centres undefined)	-3%	-2%	40%	-33%[0.0925 µM]	.
Cc1ccc(C2=NN=C(NC(=O)C(F)(F)F)SC2)cc1	-29%	-2%	-3%	28µM*	1%
Cc1cc(C)c(/C=N/NC(=O)c2nnn(-c3nonc3N)c2CN2CCC(C)CC2)c(C)c1	-4%	-1%	14%	?	.
CCc1ccc2oc(-c3cccc(NC(=O)c4ccc(N5CCC(C)CC5)c([N+](=O)[O-])c4)c3)nc2c1	-26%	-34%	5%	-33%[59 µM]	.
CCOC(=O)N1CCN(C(=O)CNC(=O)c2nn(-c3ccc(OC)cc3OC)c(=O)c3ccccc23)CC1	-4%	5%	51%	45µM*	.
